Assay results as given in PubChem BioAssay (Tox21).
Values joined by “and” are separate entries in the source; they are usually repeats but may differ in a detail not shown here. Identical values can stand only once. Results filed as inconclusive are left out. Where a call stands in place of a potency, no number is given. The source holds several records for some structures; these can differ, active in one and inactive in another. Active and inactive are the calls of the source. Calls come from the whole dose curve; as a rule, active = well fitted inhibition curve with a large enough effect in the repeat runs; inconclusive = weak or mixed curves; inactive = no such curve, though single readings can be large or run the other way.

molecular target: Cytochrome P450 2D6 (Homo sapiens) (UniProt P10635); test: Cytochrome P450 Family 2 Subfamily D Member 6 (CYP2D6) small molecule antagonists: luciferase reporter qHTS assay (AID 1671196); settings: P450-Glo CYP2D6 enzyme assay, luciferin luminescence, 1 h; series mostly up to 115 µM; note: nearly all actives have a fitted effect of over 50% in size
Sequence (P10635 whole entry, looked up): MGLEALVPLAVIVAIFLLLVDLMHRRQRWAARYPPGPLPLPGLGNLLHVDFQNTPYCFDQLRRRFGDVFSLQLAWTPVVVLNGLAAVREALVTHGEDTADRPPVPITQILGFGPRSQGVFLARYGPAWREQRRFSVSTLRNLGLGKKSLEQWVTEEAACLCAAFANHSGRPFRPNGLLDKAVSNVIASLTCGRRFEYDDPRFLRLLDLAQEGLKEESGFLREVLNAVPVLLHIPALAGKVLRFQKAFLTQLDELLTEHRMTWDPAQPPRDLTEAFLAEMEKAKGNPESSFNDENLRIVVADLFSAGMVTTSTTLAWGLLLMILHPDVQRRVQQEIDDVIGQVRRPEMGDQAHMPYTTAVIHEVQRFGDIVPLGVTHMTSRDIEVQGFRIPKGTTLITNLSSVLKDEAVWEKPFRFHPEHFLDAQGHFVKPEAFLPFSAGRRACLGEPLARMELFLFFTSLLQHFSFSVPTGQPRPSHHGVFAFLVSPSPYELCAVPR
Excerpt: U.S. Tox21 Program National Center for Advancing Translational Sciences [NCATS] U.S. Environmental Protection Agency [EPA] National Institutes of Environmental Health Sciences [NIEHS] National Toxicology Program [NTP] U.S. Food and Drug Administration [FDA] Tox21 Assay Overview: Cytochrome P450 (CYP) enzymes are membrane-bound hemeproteins that play a key role in metabolism of drugs and xenobiotics. Evaluation of the effect of chemicals on CYP isozymes is useful to minimize the adverse drug reactions and toxicities in drug development process. Tox21 chemicals were tested for their effect on CYP enzyme activities by using P450-Glo (TM) screening systems (Promega Corporation, Madison, WI). These systems provide a luminescent method containing proluciferin substrates and are converted to luciferin products by CYP isozymes. The luciferin products formed are detected with a luciferin detection reagent, and the amount of light produced is proportional to CYP activity. P450-Glo (TM) CYP2D6 screening system (Catalog. No. V9890) was used to detect the compounds that interfere in CYP2D6 activity.
Tox21 Assay Protocol Summary: Two ul of enzyme-substrate mix was dispensed into medium binding white/solid 1536-well plates (Greiner Bio-One North America Inc., Monroe, NC) using a BioRaptr Flying Reagent Dispenser (FRD, Beckman Coulter, Brea, CA). […] The assay plates were incubated at room temperature for 10 min. Then 2 ul of NADPH regeneration solution was added to each well of the assay plates using an FRD and incubated at room temperature for 1 h. The reaction was stopped by adding 4 ul of detection reagent using an FRD and after 20 min incubation at room temperature the luminescence signal was measured using a ViewLux plate reader (Perkin Elmer, Shelton, CT). Data were expressed as relative luminescence units.
Potency is the fitted concentration of half-maximal effect.

SMILES | Potency
O=C(NC(=O)c1c(F)cccc1F)Nc1cc(Cl)c(OC(F)(F)C(F)C(F)(F)F)cc1Cl (stereo not given) | inactive
CC(C)C1(C)N=C(c2nc3ccccc3cc2C(=O)O)NC1=O (stereo not given) | inactive
OC(O)C(Cl)(Cl)Cl | inactive
CC(C)(C)C(O)(CCc1ccc(Cl)cc1)Cn1cncn1 (stereo not given) | 28.6 µM (active) and 35.6 µM (active)
CCCCOC(=O)c1ccccc1C(=O)OCCCC | inactive
CCCCN(CC)C(=O)SCCC | inactive
CC(Br)C(=O)O (stereo not given) | inactive
O=C(O)c1ccccn1 | inactive
CC(C)(C)OOC(=O)c1ccccc1 | inactive
NCCc1ccc(O)cc1 | 25 µM (active) and 7.76 µM (active)
CCN(CC)CCO | inactive
CCC12COCN1COC2 | inactive
ClCc1cccnc1 | inactive
Oc1ccccc1Cl | inactive
C=CCO | inactive
c1cc2c3c(cccc3c1)CC2 | inactive
CCCCN(CCCC)SN(C)C(=O)Oc1cccc2c1OC(C)(C)C2 | 28.7 µM (active) and 35.6 µM (active)
COCCl | inactive
Cc1cc(-c2cc(C)c(N)c(C)c2)cc(C)c1N | 22.5 µM (active) and 15.6 µM (active)
Clc1cccc(Cl)c1Cl | inactive

SMILES | Potency
CCCCCCCCCl | inactive
[O-][Cl+2]([O-])O | inactive
CCc1cccc(C)c1N(C(=O)CCl)C(C)COC (stereo not given) | inactive
c1ccc2c(c1)oc1ccccc12 | inactive
CC(C)C#N | inactive
CCOP(OCC)OCC | 91 µM (active) and 35.6 µM (active)
CON(C)C(=O)Nc1ccc(Cl)c(Cl)c1 | inactive
CCNc1nc(NC(C)C)nc(SC)n1 | inactive
CC1OC(C)OC(C)O1 (stereo not given) | inactive
OCCN(CCO)CCO | inactive
O=c1ccc(=O)[nH][nH]1 | inactive
Cc1[nH]c(=O)n(C(C)(C)C)c(=O)c1Cl | inactive
CC(C)OC(=O)Nc1cccc(Cl)c1 | inactive
CN=C=S | inactive
Cc1ccc(N)cc1N | 30.9 µM (active) and 31.7 µM (active)
CCCN(CCC)c1c([N+](=O)[O-])cc(C(F)(F)F)cc1[N+](=O)[O-] | inactive
O=[N+]([O-])c1ccc([As](=O)(O)O)cc1 | inactive
C[C@]12CC[C@H]3[C@@H](CC[C@@]45O[C@@H]4C(O)=C(C#N)C[C@]35C)[C@@H]1CC[C@@H]2O | inactive
c1ccc2c(c1)Oc1ccccc1O2 | inactive
CCOP(=S)(OCC)SCCSCC | 20.6 µM (active) and inactive
